Test results taken from PubChem BioAssay (NCI).
The panel holds about 79,000 compounds, 15% with a hit somewhere; the sample as a whole holds those more often. Values without a mark were called inactive. The source made the active and inactive calls. Cut-off read from the data, not from the text of the source: active = growth inhibition above about 70%; inactive = the rest.

What was measured:
[1] = NCI Yeast Anticancer Drug Screen. Data for the rad50 strain (AID 155);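 note: 0% = growth of vehicle-only cultures of the same strain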; settings: S. cerevisiae rad50 strain growth inhibition; at 50.0 µM; stronger effect = higher value
Summary of the method: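 Growth of the mutant yeast was measured after compound exposure and referenced to vehicle-treated cultures.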

[2] = NCI Yeast Anticancer Drug Screen. Data for the sgs1 mgt1 strain (AID 161);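 note: 0% = growth of cultures given vehicle only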; settings: S. cerevisiae sgs1 mgt1 strain, at 50.0 µM, stronger effect = higher value
Summary of the method: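 Test agents were incubated with a DNA-repair-mutant yeast strain. Growth was then read and compared against vehicle-treated controls.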

[3] = NCI Yeast Anticancer Drug Screen. Data for the cln2 rad14 strain (AID 165);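 note: 0% = growth equal to vehicle treated cultures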; settings: S. cerevisiae cln2 rad14 strain, at 50.0 µM, stronger effect = higher value
Summary of the method: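 Compounds are applied to the cln2 rad14 yeast strain, and growth is then compared with that of vehicle-treated cultures to give inhibition.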

[4] = NCI Yeast Anticancer Drug Screen. Data for the bub3 strain (AID 167); settings: S. cerevisiae bub3 mutant strain, at 50.0 µM, stronger effect = higher value
Summary of the method: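 Whole-cell yeast assay. The mutant strain was incubated with compounds, and growth inhibition was determined by comparison with vehicle-treated cells.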

[5] = NCI Yeast Anticancer Drug Screen. Data for the mlh1 rad18 strain (AID 175); settings: S. cerevisiae mlh1 rad18 strain growth inhibition; at 50.0 µM; stronger effect = higher value
Summary of the method: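 Read-out is yeast growth inhibition, calculated against vehicle-only controls. The compound was applied to a strain engineered with DNA damage repair alterations.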

Structure (SMILES)	growth inhibition [1]	growth inhibition [2]	growth inhibition [3]	growth inhibition [4]	growth inhibition [5]
CCn1c(C)[n+](CCCOS(=O)(=O)[O-])c2ccccc21	2.6%	-14.4%	4.1%	4.6%	-6.05%
CNC(=O)CCC(NC(=O)OC(C)(C)C)C(=O)NC(Cc1ccc(NC(=O)CCCCC(C)=O)cc1)C(=O)NCC(=O)NC (centres undefined)	-18.3%	-0.25%	9.8%	3.75%	-2.1%
CCOC(=O)C(NC(=O)CC(C)C)(NC(C)C)C(F)(F)F (centres undefined)	-8.45%	-9.4%	-8.1%	-3.45%	-12.9%
CCOC(=O)CC1(O)C(=O)N(Cc2ccccc2)c2ccccc21 (centres undefined)	15.6%	7.55%	0.4%	19.8%	-15.1%
CNC(=O)N(CC1CCCCC1)c1nc2c(=O)n(C)c(=O)[nH]c2s1	-4.75%	-1%	-22.7%	-4.25%	-3.6%
Nc1cccc(C(O)c2ccccc2)c1 (centres undefined)	11.2%	0.1%	6.25%	7.3%	13.1%
Cc1c(Cl)cccc1NC(=O)Oc1ccc(F)cc1Cl	-1.4%	-2.3%	7.35%	17.6%	-4.55%
CCOC(=O)C(C#N)C1=CC(=O)C(=O)c2ccc(O)cc21 (centres undefined)	-4.8%	-1.15%	27%	16.6%	0.45%
Cc1ccc(NC(=O)CCc2nnc3s/c(=C\c4cccc([N+](=O)[O-])c4)c(=O)n23)cc1	-31.4%	-10.6%	14%	10.7%	3.3%
CC(C)OCCCN(Cn1c(=S)sc2ccccc21)Cn1c(=S)sc2ccccc21	66.8%	85.9% (active)	42.8%	39.2%	55.6%
CC1C(OC(=O)CCl)CCC2C1(C)CCC1C2(C)CCC2(C)C3CC(C)(C)CCC3(C)CCC12C (centres undefined)	-13.2%	-1.85%	-12.2%	2.15%	-10.2%
CC(=O)C(CCC#N)(CCC#N)C(=O)Nc1ccccc1	-9%	3.35%	-6%	-2.05%	-21.5%
CCOc1c(Cc2ccccc2)c(=O)n2c3ccccc3n(CC)c2c1C#N	-4.75%	0.25%	-11.8%	-29.9%	-10.8%
Cc1ccc([N+](=O)[O-])c2c(NCCCN(C)C)ccnc12	42.2%	20%	4.7%	13.2%	49.2%
C=CCc1cccc(CC=C)c1OCCN(CC)CC	13.4%	17.6%	10.2%	7.3%	16.8%
CCN=C(C#N)NCC	19.2%	20.9%	16.6%	25.2%	29.8%
CCCCCCCCCCCCCCCC[N+](C)(C)CC#CCCl	-3.15%	48.6%	98.7% (active)	99.3% (active)	48.8%
N#CCC(=O)N/N=C/c1ccccc1	8.3%	0.55%	9.95%	-5.85%	9.4%
Oc1c(Br)cc(CN(Cc2cc(Br)c(O)c(Br)c2)C2CCCCC2)cc1Br	-2.75%	-21.3%	-15.7%	-23.1%	5.4%
Cc1ccc(NC(=O)COc2cc(Cl)c(Cl)cc2Cl)c([N+](=O)[O-])c1	-28.9%	-11.8%	-0.55%	-0.2%	-0.4%
COc1ccc2nc3ccccc3c(NCCCN(C)C)c2c1[N+](=O)[O-]	-8.1%	12.9%	-22.2%	-13.3%	-4.7%
OCC(I)CO	15.8%	16.9%	1.45%	1.7%	16.6%
O=C(Nc1cccc(C(F)(F)F)c1)c1ccco1	34.5%	28.7%	3.55%	11.1%	17%
CCOC(=O)c1ccc(NC(=O)Nc2cc(Cl)ccc2OC)cc1	4%	21%	-2.9%	34%	19.7%
NC(=S)N1CCCC1	-2.2%	3.05%	7%		19.3%
Cc1cccc2c1Oc1ccccc1C2NC(=O)OCCCl (centres undefined)	1.8%	8.7%	-37%	0.85%	12.8%
